Measured values published in PubChem BioAssay AID651692 (Broad Institute, 2012).
Results with a measured potency or affinity are listed apart. The source made the active and inactive calls.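 The calls were made as follows: active = fitted half-maximal concentration for loss of cell signal no higher than twice the top valid tested concentration; inconclusive = flat curve at 30 to 70% inhibition, or poor fit; inactive = flat within 30%, signal rise, or potency above limit.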

Assay: MDA-MB-231 cell growth inhibition, dose response, cytotoxicity control for RAD54 inhibitor project, CellTiter-Glo luminescence, cherry-pick (AID 651692);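 also: more negative values mean stronger loss of viable cell signal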
Conditions: MDA-MB-231 viability, 24 h; series mostly up to 26 µM

Row | SMILES | outcome
1 | CCn1c(=O)c2cc(C(=O)NCCN(C)C)sc2c2ccccc21 | inactive
2 | COc1ccc(Nc2c3ccccc3nc3ccccc23)cc1 | inactive
3 | COc1cc2nc(Nc3ccc(F)cc3)nc(N)c2cc1OC | inactive
4 | CCCCN(C)CCNC(=O)c1cc2cc3ccc(OC)cc3nc2o1 | inactive
5 | CCN(CC)CCNc1nc2cc(OC)c(OC)cc2c2nc(-c3ccccc3)nn12 | inactive
6 | CCN1CCN(CCCNC(=O)c2cc3c(=O)oc4ccc(C)cc4c3s2)CC1 | inactive
7 | CCOCCCNC(=S)Nc1ccc2nc(N3CCN(CC)CC3)cc(C)c2c1 | inactive
8 | CCOC(=O)c1cnc2ccc(OC)cc2c1Nc1ccc(N2CCN(C)CC2)cc1 | inactive
9 | COc1ccccc1NC(=O)Cn1nnc2sc3c(c2c1=O)CC(C)(C)OC3 | inactive
10 | CN1CCC[C@H]1CCNc1ccc2c(=O)c3ccccc3n(C)c2c1 | inactive
11 | Cn1c(C(=O)NCCN2CCCCCC2)cc2c(=O)n(C)c3ccccc3c21 | inactive
12 | COc1cc2nc(N(C)C)nc(N)c2cc1OC | inactive
13 | Cc1ccc2oc(=O)c3cc(C(=O)NCCCN4C(C)CCCC4C)sc3c2c1 (stereo not given) | inactive
14 | COC(=O)c1c(NC(=O)c2ccco2)sc2c1CCN(C(C)C)C2 | inactive
15 | CN(C)CCNC(=O)c1cccc(-c2cnc3c(NC=O)cc(-c4ccccc4F)cn23)c1 | inactive
16 | CC(=O)Nc1sc2c(c1-c1nc3ccccc3s1)CN(C(C)C)CC2 | inactive
17 | CCN(CC)CCn1c2ccccc2c2nc3ccccc3nc21 | inactive
18 | CC1CCc2sc3nc(N4CCN(CCO)CC4)n4ncnc4c3c2C1 (stereo not given) | inactive
19 | CN(C)CCNC(=O)c1cccc(-c2cnc3c(NC=O)cc(-c4ccc(S(C)(=O)=O)cc4)cn23)c1 | inactive
20 | COc1ccc(Cc2c(-c3ccc(OC)c(OC)c3)nc3c(C)cc(Br)cn23)c(C)c1 | inactive
